# Values joined by “and” are separate entries in the source; they are usually repeats but may differ in a detail not shown here. Equal values may be shown once. About 79,000 compounds went through this panel and 15% of them were active in at least one assay; those are over-represented in the sample as a whole. Values without a mark were called inactive. Active and inactive are the calls of the source. Cut-off read from the data, not from the text of the source: active = growth inhibition above about 70%; inactive = the rest.
# Experiments:
# [1] = NCI Yeast Anticancer Drug Screen. Data for the rad50 strain (AID 155);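 note: 0% = growth of vehicle-only cultures of the same strain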; conditions: S. cerevisiae rad50 strain growth inhibition, active compounds read high
# How it was run: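 Genetically altered yeast (DNA repair pathway); compound treatment; growth inhibition vs vehicle ctrl.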
# [2] = NCI Yeast Anticancer Drug Screen. Data for the mec2-1 strain (AID 157); conditions: S. cerevisiae mec2-1 strain, active compounds read high
# How it was run: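 Growth inhibition is read against vehicle-treated controls after compound exposure of the mec2-1 yeast strain, which is defective in DNA damage repair or cell cycle control.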
# [3] = NCI Yeast Anticancer Drug Screen. Data for the sgs1 mgt1 strain (AID 161);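 note: 0% = growth of cultures given vehicle only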; conditions: S. cerevisiae sgs1 mgt1 strain, active compounds read high
# How it was run: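 Growth of a repair-deficient yeast mutant was monitored after compound treatment and expressed as inhibition relative to vehicle-treated cultures.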
# [4] = NCI Yeast Anticancer Drug Screen. Data for the cln2 rad14 strain (AID 165);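 note: 0% = growth equal to vehicle treated cultures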; conditions: S. cerevisiae cln2 rad14 strain, active compounds read high
# How it was run: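 Growth inhibition, relative to vehicle-treated controls, is the read-out. The test organism is a yeast strain with defined genetic alterations, cln2 rad14.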
# [5] = NCI Yeast Anticancer Drug Screen. Data for the bub3 strain (AID 167); conditions: S. cerevisiae bub3 mutant strain, active compounds read high
# How it was run: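 Yeast carrying a defined mutation is treated with each compound, and growth is compared with that of vehicle-exposed cells to give inhibition.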
# [6] = NCI Yeast Anticancer Drug Screen. Data for the mlh1 rad18 strain (AID 175); conditions: S. cerevisiae mlh1 rad18 strain growth inhibition, active compounds read high
# How it was run: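 Cells of a genetically altered yeast strain, deficient in DNA damage repair, were treated with compound. Their growth was then compared with that of vehicle-treated cultures to give inhibition.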
# [7] = at 5.0 µM (retest, dose inferred, filed as 0.5)
# [8] = at 50.0 µM (retest, dose inferred, filed as 5.0)
SMILES,"growth inhibition [1, 7]","growth inhibition [1, 8]",growth inhibition ([1]; at 50.0 µM),"growth inhibition [2, 7]","growth inhibition [2, 8]",growth inhibition ([2]; at 50.0 µM),"growth inhibition [3, 7]","growth inhibition [3, 8]",growth inhibition ([3]; at 50.0 µM),"growth inhibition [4, 7]","growth inhibition [4, 8]",growth inhibition ([4]; at 50.0 µM),"growth inhibition [5, 7]","growth inhibition [5, 8]",growth inhibition ([5]; at 50.0 µM),"growth inhibition [6, 7]","growth inhibition [6, 8]",growth inhibition ([6]; at 50.0 µM)
CCN(CC)CC(=O)O[C@]1(CC)C(=O)OCc2c1cc1n(c2=O)Cc2cc3ccccc3nc2-1,93% (active),97% (active),83.2% (active),58%,98% (active),87% (active),45%,97% (active),85.1% (active),44%,93% (active),62.5%,43%,97% (active),81.5% (active),91% (active),96% (active),85.6% (active)
O=C(c1ccccc1)c1c(CC(O)c2ccccn2)n(C(=O)c2ccccc2)c2ccccc12 (centres undefined),6%,88% (active),77.5% (active),-8%,75% (active),46.7%,5%,86% (active),82.5% (active),12%,88% (active),65.7%,-10%,93% (active),74.2% (active),2%,86% (active),84% (active)
CN1C(=O)CC[C@@]2(C)C1=CC[C@H]1[C@@H]3CC[C@H](O)[C@@]3(C)CC[C@@H]12,7%,64%,-9.15%,0%,43%,14.9%,12%,79% (active),55%,13%,40%,-3.4%,3%,63%,62.1%,6%,52%,15.1%
CC(C)(C)C[CH2][Hg][Cl],99% (active),99% (active),99.2% (active),100% (active),99% (active),99.7% (active),100% (active),100% (active),99.5% (active),99% (active),100% (active),99.5% (active),99% (active),99% (active),99.6% (active),100% (active),100% (active),99.5% (active)
CSc1ccc2c(c1)c(CCN)c(C)n2Cc1ccccc1Cl,3%,100% (active),99.5% (active),0%,100% (active),99.5% (active),12%,99% (active),99.3% (active),-31%,98% (active),98.5% (active),-7%,99% (active),99.5% (active),13%,99% (active),99.4% (active)
COc1ccccc1/C=C(/C)[N+](=O)[O-],96% (active),99% (active),99.5% (active),35% and 21%,99% (active) and 100% (active),99.8% (active),34% and 55%,99% (active) and 100% (active),99.2% (active),13% and 12%,99% (active),99.5% (active),34% and 27%,99% (active) and 100% (active),99.8% (active),34% and -4%,99% (active),99.5% (active)
[Cl][Hg][Cl],99% (active),99% (active),91.3% (active),100% (active),100% (active),93.3% (active),100% (active),100% (active),94% (active),99% (active),99% (active),92.3% (active),100% (active),92% (active),93.1% (active),100% (active),99% (active),92.4% (active)
C/C(=N\N)C(CN1CCCCC1)C(c1ccccc1)c1c(O)c2ccccc2oc1=O (centres undefined),3%,3%,79.8% (active),1%,1%,63.8%,3%,3%,81.7% (active),4%,4%,74% (active),3%,3%,76.3% (active),8%,8%,80% (active)

# Source: PubChem BioAssay (NCI)
